In PubChem BioAssay AID540257 (Southern Research Specialized Biocontainment Screening …, 2011):
In all, about 1,800 compounds went through this assay and about 15 (0.8%) were called active. The rule behind the calls is not given here. The list is a sample of the results. Entries with a potency or affinity are not part of this list.

Experiment: antiviral activity against H1N1 influenza, dose response, cell-based, strain KY136 (AID 540257)
Settings: H1N1 KY136 influenza antiviral cell assay, % inhibition; series mostly up to 40 µM; inhibition: at the top concentration

| Compound | inhibition |
| --- | --- |
| c1ccc(-c2cn(C[C@H]3CC[C@@H]([C@@H]4CC[C@H](Cn5cc(-c6ccccn6)nn5)O4)O3)nn2)nc1 | 1.01% (inactive) |
| Cc1nnc2sc(SCC(=O)Nc3ccc(Cl)cc3)nn2c1=O | -2.9% (inactive) |
| CC(=O)N/C(=C/c1ccc(OC(F)F)cc1)C(=O)O | 1.56% (inactive) |
| Cc1[nH]c(=O)[nH]c1C(=O)CCCCC(=O)O | 1.82% (inactive) |
| COc1ccc(C2Nc3ccccc3C(=O)N2c2ccccc2)cc1CSc1ccccn1 (configuration not stated) | 1.38% (inactive) |
| Cc1ccc(C(=O)Nc2ccccc2C(=O)NCC2CCCO2)cc1 (configuration not stated) | -1.35% (inactive) |
| CCOc1cccc(-c2c(C(=O)N/N=C(\C)c3ccccn3)nnn2-c2nonc2N)c1 | -13.8% (inactive) |
| O=C1NCCCC1C(=O)N/N=C/c1cc([N+](=O)[O-])ccc1O (configuration not stated) | -13% (inactive) |
| C/C(=N\NC(=O)c1cccc(Br)c1)c1ccccn1 | -1.04% (inactive) |
| COc1ccc(NC(=O)CSc2nc3ccccc3nc2N2CCCC2)c(OC)c1 | 0.12% (inactive) |
| COCc1cc(C)n(CC(=O)Nc2cccc(C)c2)c(=O)c1C#N | -0.15% (inactive) |
| COc1ccc(/C=C/C(=O)NCCn2c(C)cc3ccccc32)cc1OC | 0.58% (inactive) |
| CCN1C(=O)/C(=C2\SC(=S)N(CCCOC)C2=O)c2ccccc21 | 2.51% (inactive) |
| O=c1c2ccccc2ncn1C1CCCCC1 | -6.06% (inactive) |
| CCOC(=O)C1CCN(C(c2cccc(OC)c2)c2sc3nc(C)nn3c2O)CC1 (configuration not stated) | 4.95% (inactive) |
| COc1ccccc1/C=N/NC(=O)c1[nH]c(C)c(C(=O)N/N=C/c2ccccc2OC)c1C | 0.28% (inactive) |
| CCCCN1C2=C(C(=O)CC(C)(C)C2)C(c2ccccc2)C2=C1c1ccccc1C2=O (configuration not stated) | 0.91% (inactive) |
| C(=N\c1c(-c2ccccc2)nc2n1CCS2)/c1ccccc1 | 1.65% (inactive) |
| CN(C)c1ccc(/C=C/C=C2/C(=O)NC(=O)N(c3ccccc3)C2=O)cc1 | -1.39% (inactive) |
| CC(=O)Oc1ccc(C(=O)Nc2ccccc2C(=O)NCC(C)C)cc1 | -6.06% (inactive) |
| CC(=O)Nc1cccc(NC(=O)CSc2ccc(-c3ccccn3)nn2)c1 | -3.76% (inactive) |
| COc1ccc(N2CCN(CCCNC(=O)c3cc4sccc4n3C)CC2)cc1 | 1.28% (inactive) |

| Compound | inhibition |
| --- | --- |
| Clc1ccc(-c2cnnc(-c3ccccn3)n2)cc1 | -2.12% (inactive) |
| O=[N+]([O-])c1ccc2c(c1Nc1ccccc1)=NC1(CCCCC1)N=2 | 7.35% (inactive) |
| C=CCn1c(=NC(=O)C2CCCCC2)sc2cc(NC(C)=O)ccc21 | -2.32% (inactive) |
| CCc1ccccc1NC(=S)N(CCN(C)C)C(C)c1ccccn1 (configuration not stated) | 6.54% (inactive) |
| COc1cc(-c2nnc(NC(=O)CCS(=O)(=O)c3ccc(F)cc3)o2)cc(OC)c1OC | -0.81% (inactive) |
| CCOC(=O)c1ccc(N2C(=O)c3n[nH]c(C)c3C2c2ccccn2)cc1 (configuration not stated) | 5.65% (inactive) |
| Cc1cc2cc(CNC(=O)c3cccc([N+](=O)[O-])c3)ccc2n1C | 4.06% (inactive) |
| CC(C)Oc1ccccc1/C=N/Nc1ccccc1[N+](=O)[O-] | -1.97% (inactive) |
| CN1CCN(c2ccc([N+](=O)[O-])cc2C(=O)c2ccccc2)CC1 | 0.19% (inactive) |
| Oc1ccc(/C=N/N(c2ccccc2)c2ccccc2)c(O)c1O | -0.92% (inactive) |
| C/C(CC(C)C)=N/Nc1ccc([N+](=O)[O-])cc1[N+](=O)[O-] | -6.42% (inactive) |
| Cc1cc(NC(=O)CSc2nnc(C)c(=O)[nH]2)no1 | 0.81% (inactive) |
| COc1cccc(C(=O)NC(C)C(c2cccs2)N2CCOCC2)c1 (configuration not stated) | 1.55% (inactive) |
| Cc1c2cc(O)c(=O)cc-2oc2cc(O)c(O)cc12 | -0.93% (inactive) |
| CCOc1ccc(N=Nc2c(=O)[nH]n3c(=O)c4c([nH]c23)CCCC4)cc1 | 1.63% (inactive) |
| O=c1oc2cc(Oc3ccc(C(F)(F)F)cc3[N+](=O)[O-])ccc2c2c1CCC2 | -3.03% (inactive) |
| CN1CCc2c(sc(NC(=O)Cc3ccccc3)c2C(N)=O)C1 | 5.22% (inactive) |
| CCOc1ccc(N2CSC3=C(C#N)C(c4ccco4)CC(=O)N3C2)cc1 (configuration not stated) | -0.3% (inactive) |
| CCCC(=O)NC(c1ccccc1)c1ccc2cccnc2c1O (configuration not stated) | -4.68% (inactive) |
| CN(C1=C(N2CCCCC2)C(=O)c2ccccc2C1=O)c1ccccc1 | -3.76% (inactive) |
| COc1cccc(/C=N/Nc2ccnc(=O)[nH]2)c1O | -1.51% (inactive) |
| COc1cccc(C(=O)Cn2c(N3CCOCC3)nc3c2c(=O)n(C)c(=O)n3C)c1 | 0.81% (inactive) |

| Compound | inhibition |
| --- | --- |
| COc1ccc(Nc2c([N+](=O)[O-])ccc3c2=NC2(CCCCC2)N=3)cc1 | 0.23% (inactive) |
| O=C(COC(=O)C1CC(=O)N(Cc2ccccc2)C1)c1ccc(Br)cc1 (configuration not stated) | 1.97% (inactive) |
| O=C1C(NS(=O)(=O)c2ccccc2)=C(N2CCN(c3ccc(F)cc3)CC2)C(=O)c2ccccc21 | -3.18% (inactive) |
| COc1cccc(NC(=O)CSc2nnc(CNC(=O)c3ccccc3)n2C)c1 | -0.92% (inactive) |
| CCn1c(CNC(=O)c2cccc(C)c2)nnc1SCC(=O)Nc1cccc(OC)c1 | -0.35% (inactive) |
| COc1ccccc1NS(=O)(=O)c1cccc(NC(=O)Cc2cccs2)c1 | 2.51% (inactive) |
| COc1cc2ccccc2cc1C(=O)Nc1nnc(-c2ccncc2)o1 | 0.18% (inactive) |
| Cc1cccc(NC(=O)NC(C)C(c2cccs2)N2CCOCC2)c1 (configuration not stated) | 4.01% (inactive) |
| Cc1ccc(S(=O)(=O)C2(C(=O)Nc3cccc(F)c3)CC2)cc1 | 0.83% (inactive) |
| COc1ccc(NC(=O)CC2C(=O)N(c3cccc(OC)c3)C(=O)N2Cc2ccco2)cc1 (configuration not stated) | -0.89% (inactive) |
| COC(=O)CSc1nnc(C)n1-c1cccc(C#N)c1 | 0% (inactive) |
| Cc1cc(C(F)F)nn1CC(=O)Nc1cc([N+](=O)[O-])ccc1F | 6.79% (inactive) |
| Cc1cc(N(C)C)ccc1N=Nc1ccc(N)cc1 | -4.32% (inactive) |
| CN1CCN(CCC(=O)N/N=C/c2cc([N+](=O)[O-])ccc2O)CC1 | -2.66% (inactive) |
| CCCCn1c(SCC(=O)N2CCCc3ccccc32)nc2c1c(=O)n(C)c(=O)n2C | -0.15% (inactive) |
| CC(=O)c1cccc(S(=O)(=O)Nc2cccc(S(=O)(=O)NC3=NCCC3)c2)c1 | 0.46% (inactive) |
| CC[n+]1c(/C=C/c2ccc(N(C)C)cc2)ccc2ccccc21 | -3.76% (inactive) |
| CCC(=O)NC(c1cccs1)c1cc([N+](=O)[O-])c2cccnc2c1O (configuration not stated) | -3.76% (inactive) |
| CCCCn1c(O)c(/C(CC)=N/N2CCCCC2c2cccnc2)c(=O)[nH]c1=S (configuration not stated) | 0.28% (inactive) |
| CCCCCCn1nc(C(=O)N(CC(C)C)c2c(N)n(CCCC)c(=O)[nH]c2=O)c2ccccc2c1=O | -11.6% (inactive) |
| COc1cccc(NC(=O)CSc2nc3c(oc4ccccc43)c(=O)[nH]2)c1 | 1.97% (inactive) |
| COc1cccc(/C=N/Nc2cc(N3CCOCC3)ncn2)c1O | -5.03% (inactive) |

| Compound | inhibition |
| --- | --- |
| CCc1c(C)nc(Nc2nc(C)c3cc(OC)ccc3n2)[nH]c1=O | 0.12% (inactive) |
| O=C(Nc1cc(Cl)ccc1N1CCOCC1)c1cnccn1 | 2.51% (inactive) |
| COc1ccc(Nc2ncccc2C(=O)Nc2ccccc2)cc1 | -5.03% (inactive) |
| COc1ccc(OC)c(-n2c(SCC(N)=O)nnc2-c2c[nH]c3ccccc23)c1 | 4.59% (inactive) |
| Cc1ccnc2nc(C(=O)Nc3nc(-c4ccccn4)cs3)nn12 | 3.18% (inactive) |
| O=C(CSc1nnc(CCCOc2ccc(Cl)cc2Cl)o1)Nc1ccc(C(=O)O)cc1 | -0.09% (inactive) |
| COc1ccc(NC(=O)CNS(=O)(=O)c2ccc(Cl)cc2)cc1OC | 1.52% (inactive) |
| CC1=[N+](C)c2c(ccc3cccnc23)C1(C)C | -1.21% (inactive) |
| CN(C)c1ccc(C=c2c3cc([N+](=O)[O-])ccc3n3c2cc(-c2ccccc2)[n+]3C)cc1 | -5.42% (inactive) |
| CC(c1cccs1)N(Cc1ccco1)C(=O)Nc1ccc(Cl)c(Cl)c1 (configuration not stated) | -7.16% (inactive) |
| Cc1c(NC(=S)N/N=C\c2ccccc2O)c(=O)n(-c2ccccc2)n1C | -1.97% (inactive) |
| O=C(CS(=O)(=O)c1cn(Cc2ccc(Cl)cc2)c2ccccc12)N1CCCCC1 | 1.62% (inactive) |
| COC1=C(Nc2ccc(OC)cc2)C(=O)c2ccccc2C1=O | -4.13% (inactive) |
| Cc1ccccc1NC(=O)CSc1nn2c(=O)c(C)nnc2s1 | -5.32% (inactive) |
| C(=N\Nc1nc2ccccc2[nH]1)/c1cccc2cccnc12 | -3.18% (inactive) |
| C[C@@H]1NC(=O)N[C@@H]1CCCCCC(=O)O | 0.46% (inactive) |
| C=CCC1c2cccc(C(=O)O)c2C(=O)N1c1ccc(F)cc1 (configuration not stated) | -0.92% (inactive) |
| Cc1cc(C)cc(NC2=C(N)C(=O)c3ccccc3C2=O)c1 | -0.3% (inactive) |
| CCc1ccc(NC(=O)N(CCN2CCOCC2)Cc2ccc3c(c2)CCCN3CC)cc1 | 1.01% (inactive) |
| CCCc1nc(SCc2cccnc2)c2c(=O)n(C)c(=O)n(C)c2n1 | 0.3% (inactive) |
| Cc1ccccc1NC(=S)N(CCN(C)C)C(C)c1ccccn1 (configuration not stated) | 8.04% (inactive) |
| Cc1ccc(S(=O)(=O)/N=C2\C=C(Nc3cccc(C(=O)O)c3)C(=O)c3ccccc32)cc1 | -0.83% (inactive) |

| Compound | inhibition |
| --- | --- |
| CCCN(CCC)CCCNC(=O)CCNS(=O)(=O)c1ccc(Br)cc1 | -1.67% (inactive) |
| O=C(NCc1cccs1)c1cnc2sccn2c1=O | 0.92% (inactive) |
| CN1CCc2c(sc(NC(=O)C3CCCCC3)c2C(N)=O)C1 | 2.08% (inactive) |
| COc1cc(N(C)C)ccc1C=c1c2ccccc2n2c1cc(-c1ccccc1)[n+]2C | -5.05% (inactive) |
| O=C(NCc1cccnc1)C1c2ccccc2C(=O)N1C1CCCCCCC1 (configuration not stated) | 0.93% (inactive) |
| CN(C)c1ccc(Cc2ccc(N(C)C)cc2)cc1 | -1.19% (inactive) |
| Nc1nc(-c2ccccn2)nc(N)c1Cc1c(F)cccc1Cl | -2.88% (inactive) |
| COC(=O)CNC(c1ccccc1)c1cc(C)ccc1NS(=O)(=O)c1ccc(C)cc1 (configuration not stated) | 20.3% (inactive) |
| CN(C)CCCNC(=S)NCC(c1ccc(Cl)cc1Cl)c1c[nH]c2ccccc12 (configuration not stated) | -16% (inactive) |
| O=C(Nc1nc2c(s1)CCCC2)c1ccc(Br)s1 | -2.12% (inactive) |
| Cc1cccc(N2CCN(C(=O)c3cc4ccccc4oc3=O)CC2)c1C | -3.85% (inactive) |
| COc1cc(N/N=C/c2ccccc2O)ncn1 | -1.49% (inactive) |
| CCOc1ccc(-c2nc(C#N)c(N3CCOCC3)o2)cc1 | 1.35% (inactive) |
| CCc1ccc(S(=O)(=O)/N=C2\C=C(Nc3ccc(O)cc3)C(=O)c3ccccc32)cc1 | -1.51% (inactive) |
| O=C(Nc1nc(-c2ccccc2)cs1)c1ccc(S(=O)(=O)N2CCc3ccccc32)cc1 | 0% (inactive) |
| c1ccc(-c2nc(-c3ccncc3)n[nH]2)nc1 | 0.76% (inactive) |
| Oc1cccc2ccc(Nc3ccccn3)nc12 | -14.1% (inactive) |
| O=C(N/N=C/c1ccccc1O)C1SCCCS1 | -12.7% (inactive) |
| CCCCOc1cccc(-c2nnc(NC(=O)CSc3ccc(C)cc3)s2)c1 | 0.19% (inactive) |
